# In PubChem BioAssay (NCI):
# Several values for one entry are separate records, joined by “and”; a condition that tells them apart may be missing. Identical values can stand only once. About 79,000 compounds went through this panel and 15% of them were active in at least one assay; those are over-represented in the sample as a whole. The source holds several records for some structures; these can differ, active in one and inactive in another. Activity calls are given as the source filed them. No stated cut-off is given here; in the data, active means growth inhibition above about 70%; inactive means the rest.
# Tests used:
# [1] = NCI Yeast Anticancer Drug Screen. Data for the rad50 strain (AID 155);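 further: 0% = growth of vehicle-only cultures of the same strain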; conditions: S. cerevisiae rad50 strain growth inhibition, stronger effect = higher value
# Procedure, shortened: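 Vehicle-treated cultures provide the reference for the growth inhibition reported for compound-exposed, repair-deficient yeast.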
# [2] = NCI Yeast Anticancer Drug Screen. Data for the mec2-1 strain (AID 157); conditions: S. cerevisiae mec2-1 strain, stronger effect = higher value
# Procedure, shortened: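 mec2-1 yeast strain, carrying an alteration in DNA damage repair or cell cycle control, was exposed to compounds; growth inhibition was measured relative to vehicle-treated controls.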
# [3] = NCI Yeast Anticancer Drug Screen. Data for the sgs1 mgt1 strain (AID 161);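 further: 0% = growth of cultures given vehicle only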; conditions: S. cerevisiae sgs1 mgt1 strain, stronger effect = higher value
# Procedure, shortened: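 Yeast cells carrying a defined DNA-repair defect were exposed to test compounds. Growth inhibition was measured relative to vehicle-treated controls.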
# [4] = NCI Yeast Anticancer Drug Screen. Data for the cln2 rad14 strain (AID 165);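 further: 0% = growth equal to vehicle treated cultures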; conditions: S. cerevisiae cln2 rad14 strain, stronger effect = higher value
# Procedure, shortened: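 Yeast carrying cln2 and rad14 alterations (cell cycle control and DNA damage repair) were exposed to compounds. Growth inhibition was measured against vehicle-treated controls.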
# [5] = NCI Yeast Anticancer Drug Screen. Data for the bub3 strain (AID 167); conditions: S. cerevisiae bub3 mutant strain, stronger effect = higher value
# Procedure, shortened: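 Mutant yeast screening strain plus compound; vehicle-treated cultures serve as the 0% inhibition reference.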
# [6] = NCI Yeast Anticancer Drug Screen. Data for the mlh1 rad18 strain (AID 175); conditions: S. cerevisiae mlh1 rad18 strain growth inhibition, stronger effect = higher value
# Procedure, shortened: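 Growth inhibition of the yeast strain was measured after compound exposure and expressed relative to vehicle-treated controls. The strain carries defined defects in DNA damage repair.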
# [7] = at 5.0 µM (retest, dose inferred, filed as 0.5)
# [8] = at 50.0 µM (retest, dose inferred, filed as 5.0)
SMILES,"growth inhibition [1, 7]","growth inhibition [1, 8]",growth inhibition ([1]; at 50.0 µM),"growth inhibition [2, 7]","growth inhibition [2, 8]",growth inhibition ([2]; at 50.0 µM),"growth inhibition [3, 7]","growth inhibition [3, 8]",growth inhibition ([3]; at 50.0 µM),"growth inhibition [4, 7]","growth inhibition [4, 8]",growth inhibition ([4]; at 50.0 µM),"growth inhibition [5, 7]","growth inhibition [5, 8]",growth inhibition ([5]; at 50.0 µM),"growth inhibition [6, 7]","growth inhibition [6, 8]",growth inhibition ([6]; at 50.0 µM)
NNc1ccc2ccccc2c1,28% (inactive),86% (active),97.2% (active) and 22.5% (inactive),4% (inactive),56% (inactive),85.6% (active) and 2.95% (inactive),13% (inactive),57% (inactive),95.5% (active) and 26.1% (inactive),16% (inactive),30% (inactive),90.2% (active) and 29.1% (inactive),16% (inactive),77% (active),91.2% (active) and 21.1% (inactive),33% (inactive),91% (active),97.2% (active) and 25.7% (inactive)
CCN(CCO)CCNc1ccc(C)c2sc3ccccc3c(=O)c12,36% (inactive),98% (active),88.2% (active),13% (inactive),92% (active),90.7% (active),9% (inactive),98% (active),91.8% (active),21% (inactive),94% (active),90.8% (active),6% (inactive),98% (active),90.5% (active),23% (inactive),98% (active),
Nc1ccc(Cn2ccc3c4c(N)nc(N)nc4ccc32)cc1,14% (inactive),83% (active),33.7% (inactive),29% (inactive),96% (active),68.3% (inactive),7% (inactive),88% (active),72.7% (active),6% (inactive),60% (inactive),63.2% (inactive),-10% (inactive),84% (active),41.4% (inactive),13% (inactive),87% (active),
C=CC(=O)OCCOc1ccc(Cl)cc1Cl,1% (inactive),98% (active),57.2% (inactive),2% (inactive),99% (active),30.4% (inactive),6% (inactive),98% (active),73.2% (active),-1% (inactive),94% (active),-28.1% (inactive),12% (inactive),97% (active),24.2% (inactive),24% (inactive),98% (active),83.9% (active)
CN(C)c1nc(N)c(C#N)c(C#N)c1C#N,21% (inactive),62% (inactive),69.6% (inactive),21% (inactive),44% (inactive),88.2% (active),11% (inactive),61% (inactive),80.8% (active),27% (inactive),45% (inactive),53.9% (inactive),9% (inactive),79% (active),88.5% (active),26% (inactive),85% (active),
CC1OC(OC2CC(O)(C(=O)CO)Cc3c(O)c4c(c(O)c32)C(=O)c2ccccc2C4=O)CC(N)C1O (stereo not given),87% (active),96% (active),87.8% (active),62% (inactive),95% (active),91.1% (active),86% (active),97% (active),89.5% (active),57% (inactive),95% (active),87.3% (active),56% (inactive),96% (active),89.1% (active),77% (active),94% (active),
Cc1[nH]c2ccccc2c1C1Cc2ccccc2N1 (stereo not given),14% (inactive) and 19% (inactive),15% (inactive) and 76% (active),37.1% (inactive) and 57.5% (inactive),12% (inactive) and 24% (inactive),14% (inactive) and 59% (inactive),36.2% (inactive) and 78.5% (active),16% (inactive) and 25% (inactive),14% (inactive) and 79% (active),46.3% (inactive) and 81.3% (active),10% (inactive) and 16% (inactive),6% (inactive) and 29% (inactive),47.4% (inactive) and 67.6% (inactive),9% (inactive) and 15% (inactive),-12% (inactive) and 76% (active),30.6% (inactive) and 94.2% (active),15% (inactive) and 20% (inactive),37% (inactive) and 52% (inactive),69.7% (inactive) and 96.2% (active)
CCN(CC)c1ccc(C(=C2C=CC(=[N+](CC)CC)C=C2)c2ccc(N(CC)CC)cc2)cc1,97% (active),91% (active),67.5% (inactive),98% (active),92% (active),73% (active),98% (active),92% (active),77.5% (active),97% (active),91% (active),76% (active),98% (active),90% (active),74.6% (active),97% (active),90% (active),
CC1CC[P+](c2ccccc2)(c2ccccc2)c2c1ccc1ccccc21 (stereo not given),76% (active),98% (active),84.9% (active),54% (inactive),98% (active),90.2% (active),81% (active),98% (active),91.2% (active),30% (inactive),97% (active),88.8% (active),67% (inactive),99% (active),88.6% (active),64% (inactive),97% (active),
Cc1ccc(NCCN(C)C)c2c(=O)c3cc(O)ccc3sc12,27% (inactive),99% (active),88.7% (active),5% (inactive),99% (active),91.3% (active),10% (inactive),99% (active),91.2% (active),15% (inactive),98% (active),90% (active),4% (inactive),98% (active),88.4% (active),18% (inactive),99% (active),
Nc1nc(N)c2c(Cl)c(CNc3ccc(Cl)c(Cl)c3)ccc2n1,82% (active),98% (active),88.1% (active),97% (active),98% (active),91% (active),81% (active),98% (active),90.8% (active),46% (inactive),98% (active),89.9% (active),74% (active),98% (active),89.7% (active),75% (active),98% (active),
CCC(C)[P+](c1ccccc1)(c1ccccc1)c1ccccc1 (stereo not given),2% (inactive),36% (inactive),62.9% (inactive) and 33.3% (inactive),18% (inactive),60% (inactive),66% (inactive) and 29.6% (inactive),-8% (inactive),23% (inactive),53.9% (inactive) and 19.9% (inactive),-4% (inactive),25% (inactive),58.1% (inactive) and 36% (inactive),-3% (inactive),30% (inactive),57.8% (inactive) and 36% (inactive),21% (inactive),54% (inactive),72.4% (active) and 53.9% (inactive)
O=C1c2ccccc2-n2c1nc1ccccc1c2=O,18% (inactive),83% (active),74% (active),14% (inactive),48% (inactive),57% (inactive),21% (inactive),39% (inactive),29.2% (inactive),30% (inactive),43% (inactive),17.9% (inactive),32% (inactive),57% (inactive),53.1% (inactive),23% (inactive),62% (inactive),
CCCCCCCc1c(Cl)nc(Cl)nc1Cl,11% (inactive),92% (active),78.3% (active),12% (inactive),97% (active),88.3% (active),3% (inactive),96% (active),87% (active),11% (inactive),78% (active),46% (inactive),4% (inactive),99% (active),76.2% (active),16% (inactive),96% (active),
Cc1cc(NCCCCCCCNc2cc(C)nc3cc([N+](=O)[O-])ccc23)c2ccc([N+](=O)[O-])cc2n1,1% (inactive),87% (active),68.5% (inactive),15% (inactive),83% (active),77% (active),5% (inactive),90% (active),72.2% (active),14% (inactive),70% (active),57.8% (inactive),1% (inactive),83% (active),73.1% (active),5% (inactive),88% (active),
CN(C)CCNc1ccc(CO)c2oc3ccc(O)cc3c(=O)c12,17% (inactive),41% (inactive),26.5% (inactive),13% (inactive),41% (inactive),59.9% (inactive),13% (inactive),36% (inactive),9.95% (inactive),22% (inactive),28% (inactive),-14.1% (inactive),15% (inactive),66% (inactive),49% (inactive),21% (inactive),63% (inactive),
C=C1CC2(CC(c3ccccc3OC)OC(c3ccccc3OC)C2)OC1=O (stereo not given),34% (inactive),58% (inactive),61.1% (inactive),15% (inactive),10% (inactive),74.7% (active),26% (inactive),70% (active),54.2% (inactive),23% (inactive),79% (active),71.8% (active),21% (inactive),14% (inactive),60.5% (inactive),40% (inactive),88% (active),
COc1ccc2nc(C)cc(NCCCCCCCCCNc3cc(C)nc4ccc(OC)cc34)c2c1,-17% (inactive),94% (active),83.4% (active),-30% (inactive),94% (active),87.9% (active),-2% (inactive),96% (active),80.8% (active),-11% (inactive),75% (active),71% (active),-40% (inactive),88% (active),78.5% (active),-21% (inactive),93% (active),
